# Screening results: PubChem, National Center for Advancing Translational Sciences (NCATS)
# Most compounds without a hit are left out; they make up all but 15% or so of the library.
# DT40 TDP1 no CPT – qHTS for Inhibitors of human tyrosyl-DNA phosphodiesterase 1 (TDP1): qHTS in cells in absence of CPT; 420,000 compounds, 15% hits; DT40 Tdp1-/- hTDP1 cells, no CPT, ATP luminescence, 48 h; Potency, µM (series often up to 46.2 µM), for the others: at the highest dose activity change, negative = growth inhibition, hits mostly inhibitors; note: nearly all actives have a fitted effect of over 55% in size
#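 Camptothecin absent (DMSO only). Human TDP1-complemented DT40 knockout cells, 400 cells/well, 37 °C for minimum 48 hr; ATP measured via CellTiter-Glo, 30 min dark incubation, luminescence.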
# TDP1 cell CPT – DT40-hTDP1 cell growth loss with CPT. chicken DT40 Tdp1-/-;hTDP1 cells + 20 nM CPT, ATP luminescence, 48 h. Potency, µM (titrated, usually from 46.2 µM), inactives show at the top dose activity change, negative = growth inhibition, actives largely listed as inhibitors. 420,000 compounds, 12% hits. AID 686979; note: nearly all actives have a fitted effect of over 55% in size
#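 Chicken DT40 Tdp1-/- cells stably complemented with human TDP1 were seeded at 400 cells/well in medium containing 20 nM camptothecin, exposed to pin-transferred compounds, and grown at 37 °C for at least 48 hr. Viability was read as ATP luminescence.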
# Gal4-VP16 FLuc – Gal4-VP16 reporter inhibition counter-screen; Drosophila S2 Gal4-VP16 UAS-luciferase, luminescence, 20 h; 310,000 compounds, 3.5% hits; Potency, µM (top dose mostly 53.6 µM), without a hit: top-dose activity, negative = inhibition, hits mostly inhibitors; AID 2546;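 note: Gal4-VP16 expression switched on by copper sulfate through the metallothionein promoter; nearly all actives have a fitted effect of over 50% in size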
# RORg inh – ROR gamma (mouse) transcription inhibition; Drosophila S2 Gal4-RORgamma UAS-luciferase reporter, 20 h; Potency, µM (highest dose often 53.6 µM), without a hit: at the top dose activity change, negative = inhibition, most hits filed as inhibitors; 310,000 compounds, 5.4% hits; AID 2551; note: nearly all actives have a fitted effect of over 60% in size
#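 Drosophila S2 cells stably expressing Gal4-DBD/mouse RORγ fusion under metallothionein promoter plus UAS-luciferase; compound 1 h, then 700 uM CuSO4 induction for 20 h at ambient temperature; inhibition read as reduced luminescence.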
# ELG1 repair inh – blocks ELG1-dependent DNA repair in HEK293T cells; HEK293T ELG1-luciferase reporter, luminescence, 16 h; DNA damage induced by 5-fluorouridine; Potency, µM (highest dose often 46.1 µM), for inactives: at the highest dose activity change, negative = inhibition, most hits filed as inhibitors; 330,000 compounds, 2.3% hits; AID 504467; note: nearly all actives have a fitted effect of over 55% in size
#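 Cells (2,000 per well) received 5-fluorouridine plus test compound or DMSO and were incubated 16 hr at 37 °C, 5% CO2. Luciferase activity was read by luminescence 30 min after ONE-Glo addition; signal suppression marked inhibition of damage-induced ELG1 function.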
# ALOX12 inh – blocks human arachidonate 12S-lipoxygenase | purified 12hLO, xylenol orange hydroperoxide absorbance | Potency, µM (titrated, usually from 108 µM), without a hit: at the top dose activity change, negative = inhibition, hits mostly inhibitors | 580,000 compounds, 1.1% hits
# Target sequence (P18054 whole entry, looked up): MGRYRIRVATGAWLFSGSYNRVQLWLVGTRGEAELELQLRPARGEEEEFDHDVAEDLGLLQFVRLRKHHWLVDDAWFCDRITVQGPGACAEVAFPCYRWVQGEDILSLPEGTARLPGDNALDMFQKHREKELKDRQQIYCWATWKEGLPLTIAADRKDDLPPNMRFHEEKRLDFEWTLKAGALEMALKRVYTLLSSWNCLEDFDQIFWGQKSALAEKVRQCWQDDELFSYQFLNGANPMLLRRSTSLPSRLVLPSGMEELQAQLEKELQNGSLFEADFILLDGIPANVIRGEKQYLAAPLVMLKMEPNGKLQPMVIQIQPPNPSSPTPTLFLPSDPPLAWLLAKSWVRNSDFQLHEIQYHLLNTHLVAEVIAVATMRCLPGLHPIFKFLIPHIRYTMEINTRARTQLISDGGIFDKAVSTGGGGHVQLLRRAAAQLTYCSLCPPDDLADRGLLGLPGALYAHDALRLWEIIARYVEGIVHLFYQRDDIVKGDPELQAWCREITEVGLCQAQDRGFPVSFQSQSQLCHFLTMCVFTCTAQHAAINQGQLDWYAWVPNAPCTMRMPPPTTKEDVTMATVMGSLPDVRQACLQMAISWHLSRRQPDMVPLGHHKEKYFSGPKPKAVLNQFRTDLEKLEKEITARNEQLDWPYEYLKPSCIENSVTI
#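 Hydroperoxide product was detected by ferrous iron/xylenol orange as the 573 to 405 nm absorbance ratio. Arachidonic acid at 40 uM (final) was turned over for 30 min at room temperature by 150 nM human 12hLO, pH 7.0 Hepes buffer, after 15 min compound preincubation.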
# * marks the source's active call; other numbers are inactive results; ? = inconclusive; . = not tested or not shown; [ ] = dose if it differs, or a comment. Calls come from the whole dose curve; as a rule, active = well fitted curve in the direction sought with a large enough effect; inconclusive = small, poorly fitted or top-dose-only effect, or another doubt; inactive = no such curve, though single readings can be large; an effect the other way counts as inactive or inconclusive. % is set by controls: 0 for no effect and ±100 for the full control effect; potency is the fitted concentration of half-maximal effect.
SMILES,DT40 TDP1 no CPT,TDP1 cell CPT,Gal4-VP16 FLuc,RORg inh,ELG1 repair inh,ALOX12 inh
Cc1nc(NC(=O)c2ccccc2)sc1-c1csc(NCCc2ccccc2)n1,16.4µM*,23.1µM*,2.3%,-28.6%,?,?
O=C(COc1ncnc2ccccc12)Nc1cc(Cl)ccc1Cl,.,.,.,.,.,-3.4%
CN1[C@@H](CCC(=O)NCc2cccs2)CNC(=O)[C@@H]2[C@H]1CCN2Cc1ccc(C(F)(F)F)cc1,.,.,.,.,.,39.1%
Cc1cccn2c(=O)c3cc(C(=O)N4CCOCC4)n(C)c3nc12,-1.5%,13.7%,7.0%,-10.9%,18.3%,1.6%
COc1ccc(C(=O)Oc2ccc(Cl)cc2Cl)cc1OC,.,.,.,.,.,-17.0%
Cc1ccc(C(=O)Nc2ccc(Nc3ccccc3)cc2)cc1Br,4.11µM*,6.51µM*,.,.,.,18.3%
CCOc1cc2c(cc1NC(=O)c1cc(C)ccc1OC)OC(C)C2 (centres undefined),.,.,.,.,.,9.2%
CCCc1nnc2c(N(C)S(=O)(=O)c3ccc(C)cc3)nc3ccccc3n12,23.1µM*,?,-1.2%,13.2%,7.0%,-27.4%
Cn1c(=O)[nH]c(=O)c2c1nc(NC1CCCCC1)n2CC(=O)c1ccccc1,.,.,.,.,.,5.2%
NC(=S)N/N=C/C1=C(c2ccccc2)C2C=CC1C2 (centres undefined),.,.,.,.,.,8.91µM*
CCOc1c(Cl)cc(CNC(C)(C)CC(C)(C)C)cc1OC,20.6µM*,?,7.6%,-12.9%,-13.2%,-0.4%
O=C1NC(=O)c2cc([N+](=O)[O-])ccc21,.,.,-16.8%,-17.1%,.,.
O=C1c2ccccc2-c2onc3c(NCCO)cc(NC4CCCCC4)c1c23,?,18.4µM*,.,.,.,-17.3%
O=C1NC2=C(CCc3ccccc32)C(c2ccccc2)N1 (centres undefined),-0.2%,-0.8%,2.1%,-32.9%,11.1%,?
Cc1cccc(NC(=O)c2cc(-c3ccc(C)s3)nc3ccccc23)n1,13µM*,18.4µM*,-25.1%,-5.5%,6.51µM*,?
CCOC(=O)C1CCN(C(=O)Cn2c(=O)cc(C)c3c(C)nn(C)c32)CC1,18.4µM*,25.9µM*,.,.,.,-8.9%
CCc1nc(N2CCCCC2C(=O)O)c2oc3ccccc3c2n1 (centres undefined),-1.7%,13.0%,2.6%,21.6%,-12.7%,12.8%
CN(C)c1cccc(C(=O)NC2CCN(c3cc(-c4ccccc4)[nH]n3)C2)c1 (centres undefined),.,.,.,.,.,16.2%
O=C(Nc1c(F)cccc1F)N1CCOc2ccc(CN3CCc4ccccc4C3)cc2C1,.,.,.,.,.,30.3%
Cc1ccc(C[n+]2cccc(-c3ccccc3)c2)c(C)c1,0.731µM*,1.16µM*,?,?,-19.8%,-5.7%
COc1ccc(OC)c(NC(=O)c2nc3nc(C)cc(C(F)F)n3n2)c1,.,.,.,.,.,34.0%
O=C(OCc1ccccc1)C1CCCN1C(=O)c1cccs1 (centres undefined),-2.9%,-4.5%,1.2%,-18.0%,13.1%,147.6%
CC(O)[C@H]1CNCCN1CCc1cccc2ccccc12 (some centres undefined),?,-26.9%,.,.,?,?
CCc1nc(SCC(=O)NC2CCCC2)c2oc3ccccc3c2n1,?,?,-9.5%,-17.3%,22.4%,-1.6%
Cc1ccc(S(=O)(=O)Nc2cc(-c3nn(C)c(=O)c4ccccc34)ccc2N2CCOCC2)cc1,?,?,-1.0%,-27.7%,?,14.7%
SMILES,DT40 TDP1 no CPT,TDP1 cell CPT,Gal4-VP16 FLuc,RORg inh,ELG1 repair inh,ALOX12 inh
NC(c1ccccc1)c1nnc2n1CCN(C(=O)N1CCCC1)C2 (centres undefined),.,.,.,.,.,7.94µM*
COc1ccccc1-c1cc(NC=O)c2ncc(-c3ccc(F)cc3)n2c1,18.4µM*,13µM*,.,.,.,?
CN1CCc2c(sc3nc(SCC(N)=O)n(-c4ccccc4)c(=O)c23)C1,-21.2%,3.2%,-0.6%,7.9%,-23.5%,34.8%
Cc1ccc(-n2cc(-c3ccccc3)c3c(NN4CCOCC4)ncnc32)cc1,23.1µM*,20.6µM*,?,?,?,20.2%
O=C(/C=C/c1ccco1)Nc1nnc(-c2ccco2)s1,?,?,29.4%,?,?,-21.5%
c1ccc(CCCOCC2CCNCC2)cc1,.,.,.,.,.,25.8%
CCc1ccccc1NC(=O)CN1CCN(C(=O)CNC(=O)Cc2cccc3ccccc23)CC1,?,-16.8%,.,.,?,?
CCOC(=O)c1ccc(NC(=O)CCc2c(C)nc3c(c(C)nn3C(C)(C)C)c2C)cc1,18.4µM*,16.4µM*,.,.,.,-16.3%
CC(C)(C)CC(C)(C)N=C1NS(=O)(=O)c2cc([N+](=O)[O-])ccc21,14.6µM*,?,-9.3%,0.4%,?,-0.6%
CNC(=O)c1cc2c(=O)n3cc(C)ccc3nc2n(Cc2ccco2)c1=N,.,.,?,11.2µM*,0.0%,.
CC(=O)NCCNc1ncnc2ccc(-c3cccc(NS(C)(=O)=O)c3)cc12,-4.1%,?,-4.7%,22.7%,.,?
Cn1nc(-c2ccc(N3CCOCC3)c(NS(=O)(=O)c3ccc(Cl)cc3)c2)c2ccccc2c1=O,25.9µM*,18.4µM*,-8.3%,10µM*,0.9%,0.1%
C=C(C)CNC(=S)NNC(=O)CCn1c2ccc(Cl)cc2c2cc(Cl)ccc21,?,?,0.501µM*,0.631µM*,-17.9%,31.6µM*
CC(C)Cn1c(-c2ccccc2F)n[nH]c1=S,-7.4%,11.9%,10µM*,5.62µM*,9.5%,25.1µM*
CCc1nc2c(c(-c3ccc(Cl)cc3)n1)CN(Cc1ccc(F)cc1)CC2,.,.,.,.,.,3.0%
CCCCN(C)C(=O)c1cccc2c(C)c(C)[nH]c12,.,.,.,.,.,-35.7%
CCN(C(=O)CSc1nc2ccccc2n1Cc1ccc(C(=O)OC)cc1)c1ccccc1,13µM*,20.6µM*,.,.,.,-10.1%
CCN(CCNC(=O)c1ccc(CSc2nc3ccncc3[nH]2)cc1)c1ccccc1,-9.5%,-1.4%,?,-18.8%,?,3.3%[57.4 µM]
CCc1[nH]nc2c1C(C1C=CCCC1)C(C#N)=C(N)O2 (centres undefined),20.6µM*,23.1µM*,11.2%,10.1%,?,-0.8%
CCOC(=O)N1C2=NC(C(=O)OC)=C(C(=O)OC)[C@@H]3N(C)c4ccccc4[C@]23C[C@H]1C(=O)OC,18.4µM*,16.4µM*,-2.8%,-10.8%,15.2%,?
O=C(Nc1cccc(-n2cccn2)c1)C1CCCN(C(=O)N2CCOCC2)C1 (centres undefined),.,.,.,.,.,3.9%
Clc1ccc(C(c2nnnn2CCc2ccccc2)N2CCSCC2)cc1 (centres undefined),?,?,-7.1%,?,0.6%,-5.9%
CCCN(CCC)S(=O)(=O)c1ccc(C(=O)Nc2nnc(-c3cccc(OC)c3)o2)cc1,5.17µM*,5.8µM*,0.631µM*,0.398µM*,?,30.5%
